Results as given in paper PMC7862700, “An all-to-all approach to the identification of sequence-specific readers for epigenetic DNA modifications on cytosine”.

Legend:
Assay in all cases: DAPPL (digital affinity profiling via proximity ligation, sequencing); 10 mM Tris-HCl pH 7.5, 50 mM NaCl, 1 mM DTT, 4% glycerol, room temperature, 30 min; GST-TFs on glutathione beads, 16-mer random dsDNA library, 0.1% formaldehyde crosslink after washing; high values mean tight binding
FLI1 = target: T1, FLI1 (Homo sapiens, UniProt Q01543 1-452); conditions: protein: recombinant; tags: N-terminal GST; dsDNA, one strand shown
T1 sequence: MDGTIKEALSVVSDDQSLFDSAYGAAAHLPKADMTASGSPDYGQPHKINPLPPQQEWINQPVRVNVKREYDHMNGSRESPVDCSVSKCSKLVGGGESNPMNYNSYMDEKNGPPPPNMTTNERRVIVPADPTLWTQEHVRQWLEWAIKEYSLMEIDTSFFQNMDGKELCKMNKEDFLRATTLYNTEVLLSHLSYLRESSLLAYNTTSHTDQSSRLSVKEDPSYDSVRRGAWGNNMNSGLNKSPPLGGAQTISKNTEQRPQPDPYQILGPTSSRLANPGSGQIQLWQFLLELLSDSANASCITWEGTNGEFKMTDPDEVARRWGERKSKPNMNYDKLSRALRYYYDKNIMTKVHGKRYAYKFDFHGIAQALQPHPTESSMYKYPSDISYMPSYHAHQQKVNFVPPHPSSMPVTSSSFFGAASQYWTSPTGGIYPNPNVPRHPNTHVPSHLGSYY
Method in brief: (§1)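 A tag-only sample was pooled with DNA-barcoded human transcription factors that had been expressed in yeast as GST fusions and captured on glutathione beads. The pools were incubated for 30 min at room temperature with 200 nmole of a random double-stranded 16-mer DNA library in Tris/NaCl/DTT/glycerol buffer, then washed, crosslinked with 0.1% formaldehyde, proximity-ligated (BsaI/T4 ligase, 1 h, 37 °C), PCR-amplified and sequenced on an Illumina NextSeq500. Binding signal is each hexamer's read frequency for a factor divided by its frequency for the tag-only sample.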

ELK1 = target: T2, ELK1 (Homo sapiens, UniProt P19419 1-428); conditions: protein: recombinant; tags: N-terminal GST; dsDNA, one strand shown
T2 sequence: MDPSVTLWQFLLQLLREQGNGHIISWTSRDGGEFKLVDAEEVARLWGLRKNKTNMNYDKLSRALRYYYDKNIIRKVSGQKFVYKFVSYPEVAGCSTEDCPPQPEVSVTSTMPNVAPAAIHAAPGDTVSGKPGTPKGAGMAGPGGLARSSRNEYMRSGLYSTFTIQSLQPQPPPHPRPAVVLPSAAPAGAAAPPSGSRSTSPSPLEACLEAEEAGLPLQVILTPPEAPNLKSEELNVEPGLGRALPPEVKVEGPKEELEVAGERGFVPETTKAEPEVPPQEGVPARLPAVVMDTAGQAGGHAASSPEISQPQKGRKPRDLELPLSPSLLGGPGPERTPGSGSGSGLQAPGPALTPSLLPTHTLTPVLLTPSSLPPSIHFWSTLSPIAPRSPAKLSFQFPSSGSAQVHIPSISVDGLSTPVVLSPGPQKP
Method in brief: as §1

GABPA = target: T3, GABPA (Homo sapiens, UniProt Q06546 1-454); conditions: protein: recombinant; tags: N-terminal GST; dsDNA, one strand shown
T3 sequence: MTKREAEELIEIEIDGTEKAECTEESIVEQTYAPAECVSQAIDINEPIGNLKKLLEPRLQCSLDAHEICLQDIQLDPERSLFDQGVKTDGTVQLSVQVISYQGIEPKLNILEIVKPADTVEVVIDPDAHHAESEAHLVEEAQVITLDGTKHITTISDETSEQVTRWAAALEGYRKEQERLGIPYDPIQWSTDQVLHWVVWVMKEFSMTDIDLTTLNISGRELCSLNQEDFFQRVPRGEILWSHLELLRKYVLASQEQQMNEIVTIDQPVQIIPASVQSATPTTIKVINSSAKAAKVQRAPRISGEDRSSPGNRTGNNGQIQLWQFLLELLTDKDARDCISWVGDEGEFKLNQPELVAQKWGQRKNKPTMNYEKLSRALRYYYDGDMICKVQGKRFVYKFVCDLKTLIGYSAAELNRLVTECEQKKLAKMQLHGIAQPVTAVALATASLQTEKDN
Method in brief: as §1

ERG = target: T4, ERG (Homo sapiens, UniProt P11308 1-479); conditions: protein: recombinant; tags: N-terminal GST; dsDNA, one strand shown
T4 sequence: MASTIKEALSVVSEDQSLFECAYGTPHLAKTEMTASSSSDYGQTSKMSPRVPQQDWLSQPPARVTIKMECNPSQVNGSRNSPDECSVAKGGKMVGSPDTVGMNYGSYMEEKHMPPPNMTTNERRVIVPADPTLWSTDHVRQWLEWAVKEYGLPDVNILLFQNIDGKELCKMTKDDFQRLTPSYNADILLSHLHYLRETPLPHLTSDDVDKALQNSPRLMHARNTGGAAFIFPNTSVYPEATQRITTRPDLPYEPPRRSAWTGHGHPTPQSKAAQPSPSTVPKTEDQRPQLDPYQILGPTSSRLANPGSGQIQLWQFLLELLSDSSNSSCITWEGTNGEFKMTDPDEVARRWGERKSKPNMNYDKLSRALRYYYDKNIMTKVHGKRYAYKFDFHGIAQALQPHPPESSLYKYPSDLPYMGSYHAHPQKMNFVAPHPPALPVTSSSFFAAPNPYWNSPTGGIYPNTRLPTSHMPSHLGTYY
Method in brief: as §1

ELF1 = ELF1 (Homo sapiens, UniProt P32519 1-619); conditions: protein: recombinant; tags: N-terminal GST; dsDNA, one strand shown
Sequence of ELF1 (P32519 whole entry): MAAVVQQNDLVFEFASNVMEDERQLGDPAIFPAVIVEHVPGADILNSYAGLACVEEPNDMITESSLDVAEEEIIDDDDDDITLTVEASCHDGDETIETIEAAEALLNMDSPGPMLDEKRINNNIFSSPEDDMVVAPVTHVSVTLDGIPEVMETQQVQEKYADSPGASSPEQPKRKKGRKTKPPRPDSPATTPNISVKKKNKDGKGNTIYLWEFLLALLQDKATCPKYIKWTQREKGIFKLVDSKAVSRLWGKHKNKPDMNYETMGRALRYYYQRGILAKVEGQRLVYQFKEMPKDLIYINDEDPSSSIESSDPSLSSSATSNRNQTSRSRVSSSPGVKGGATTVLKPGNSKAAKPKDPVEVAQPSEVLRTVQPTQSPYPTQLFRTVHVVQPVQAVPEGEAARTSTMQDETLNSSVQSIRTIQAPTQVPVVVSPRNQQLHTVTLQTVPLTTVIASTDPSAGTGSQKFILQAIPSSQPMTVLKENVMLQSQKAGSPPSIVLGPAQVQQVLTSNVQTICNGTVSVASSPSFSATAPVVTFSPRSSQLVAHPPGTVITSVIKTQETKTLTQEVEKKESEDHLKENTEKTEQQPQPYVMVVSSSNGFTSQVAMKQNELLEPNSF
Method in brief: as §1

EHF = target: T5, EHF (Homo sapiens, UniProt Q9NZC4 1-300); conditions: protein: recombinant; tags: N-terminal GST; dsDNA, one strand shown
T5 sequence: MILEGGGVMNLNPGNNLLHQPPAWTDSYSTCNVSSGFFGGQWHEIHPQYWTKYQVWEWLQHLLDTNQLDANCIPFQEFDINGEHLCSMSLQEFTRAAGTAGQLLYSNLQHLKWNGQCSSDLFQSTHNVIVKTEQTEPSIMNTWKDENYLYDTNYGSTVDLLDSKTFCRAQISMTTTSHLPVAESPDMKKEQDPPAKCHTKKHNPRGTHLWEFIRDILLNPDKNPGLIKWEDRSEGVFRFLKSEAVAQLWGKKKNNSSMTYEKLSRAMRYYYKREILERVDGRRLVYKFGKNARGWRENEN
Method in brief: as §1

SPI1 = SPI1 (Homo sapiens, UniProt P17947 1-270); conditions: protein: recombinant; tags: N-terminal GST; dsDNA, one strand shown
Method in brief: as §1

SPIB = SPIB (Homo sapiens, UniProt Q01892 1-262); conditions: protein: recombinant; tags: N-terminal GST; dsDNA, one strand shown
Sequence of SPIB (Q01892 whole entry): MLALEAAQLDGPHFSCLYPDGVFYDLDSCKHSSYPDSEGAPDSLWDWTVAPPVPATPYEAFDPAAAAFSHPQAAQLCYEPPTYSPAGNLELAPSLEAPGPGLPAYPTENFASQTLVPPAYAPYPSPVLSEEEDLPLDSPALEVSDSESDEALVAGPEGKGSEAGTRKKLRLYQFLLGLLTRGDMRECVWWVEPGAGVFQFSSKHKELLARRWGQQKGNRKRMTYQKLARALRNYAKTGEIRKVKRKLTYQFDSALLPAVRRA
Method in brief: as §1

ELK3 = target: T6, ELK3 (Homo sapiens, UniProt P41970 1-407); conditions: protein: recombinant; tags: N-terminal GST; dsDNA, one strand shown
T6 sequence: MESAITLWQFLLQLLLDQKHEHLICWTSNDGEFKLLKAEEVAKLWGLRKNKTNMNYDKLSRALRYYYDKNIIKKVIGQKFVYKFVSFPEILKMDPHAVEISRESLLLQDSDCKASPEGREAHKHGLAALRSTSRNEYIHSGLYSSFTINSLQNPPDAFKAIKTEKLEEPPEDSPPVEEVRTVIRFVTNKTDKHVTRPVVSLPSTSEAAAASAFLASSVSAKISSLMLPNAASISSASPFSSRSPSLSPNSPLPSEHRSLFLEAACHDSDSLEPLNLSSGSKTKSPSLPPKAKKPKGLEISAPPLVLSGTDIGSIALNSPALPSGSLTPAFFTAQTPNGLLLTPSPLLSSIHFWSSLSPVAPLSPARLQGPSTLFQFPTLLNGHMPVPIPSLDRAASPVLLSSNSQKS
Method in brief: as §1

FEV = target: T7, FEV (Homo sapiens, UniProt Q99581 1-238); conditions: protein: recombinant; tags: N-terminal GST; dsDNA, one strand shown
T7 sequence: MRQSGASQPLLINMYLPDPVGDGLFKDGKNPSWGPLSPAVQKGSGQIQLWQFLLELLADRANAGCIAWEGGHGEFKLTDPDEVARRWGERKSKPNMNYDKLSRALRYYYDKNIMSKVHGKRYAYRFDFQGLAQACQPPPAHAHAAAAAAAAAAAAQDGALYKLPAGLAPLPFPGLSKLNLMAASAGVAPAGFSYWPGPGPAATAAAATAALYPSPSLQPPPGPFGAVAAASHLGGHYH
Method in brief: as §1

ETV5 = ETV5 (Homo sapiens, UniProt P41161 1-510); conditions: protein: recombinant; tags: N-terminal GST; dsDNA, one strand shown
Sequence of ETV5 (P41161 whole entry): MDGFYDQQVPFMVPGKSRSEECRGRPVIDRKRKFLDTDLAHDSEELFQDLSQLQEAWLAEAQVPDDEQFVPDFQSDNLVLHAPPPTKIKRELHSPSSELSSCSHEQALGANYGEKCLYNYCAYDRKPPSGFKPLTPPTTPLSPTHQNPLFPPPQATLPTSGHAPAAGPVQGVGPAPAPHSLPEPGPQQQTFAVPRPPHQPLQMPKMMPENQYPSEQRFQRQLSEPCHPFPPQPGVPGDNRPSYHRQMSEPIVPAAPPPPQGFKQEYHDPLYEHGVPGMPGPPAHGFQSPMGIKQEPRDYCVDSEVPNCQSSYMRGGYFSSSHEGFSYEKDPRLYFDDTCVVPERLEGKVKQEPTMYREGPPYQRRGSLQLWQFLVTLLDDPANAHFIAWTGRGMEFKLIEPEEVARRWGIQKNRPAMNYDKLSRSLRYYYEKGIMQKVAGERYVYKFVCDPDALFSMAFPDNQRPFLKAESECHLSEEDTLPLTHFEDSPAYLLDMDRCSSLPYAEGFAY
Method in brief: as §1

HSF1 = HSF1 (Homo sapiens, UniProt Q00613 1-529); conditions: protein: recombinant; tags: N-terminal GST; chain copies: 3; dsDNA, one strand shown
Sequence of HSF1 (Q00613 whole entry): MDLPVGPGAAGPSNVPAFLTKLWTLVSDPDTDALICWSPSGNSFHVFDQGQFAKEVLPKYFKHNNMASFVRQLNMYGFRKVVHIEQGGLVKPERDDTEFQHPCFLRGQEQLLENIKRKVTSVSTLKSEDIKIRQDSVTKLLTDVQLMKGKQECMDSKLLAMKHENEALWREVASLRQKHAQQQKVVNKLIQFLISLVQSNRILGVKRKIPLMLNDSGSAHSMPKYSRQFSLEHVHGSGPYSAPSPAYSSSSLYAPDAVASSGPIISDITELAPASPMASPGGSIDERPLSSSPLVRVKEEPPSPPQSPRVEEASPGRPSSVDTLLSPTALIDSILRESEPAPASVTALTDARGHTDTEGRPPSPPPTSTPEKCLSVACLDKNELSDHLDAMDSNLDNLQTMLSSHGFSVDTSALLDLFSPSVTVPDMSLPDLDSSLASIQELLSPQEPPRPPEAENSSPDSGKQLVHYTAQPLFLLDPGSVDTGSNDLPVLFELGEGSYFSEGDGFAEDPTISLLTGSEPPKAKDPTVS
Method in brief: as §1

SPIC = target: T8, SPIC (Homo sapiens, UniProt Q8N5J4 1-248); conditions: protein: recombinant; tags: N-terminal GST; dsDNA, one strand shown
T8 sequence: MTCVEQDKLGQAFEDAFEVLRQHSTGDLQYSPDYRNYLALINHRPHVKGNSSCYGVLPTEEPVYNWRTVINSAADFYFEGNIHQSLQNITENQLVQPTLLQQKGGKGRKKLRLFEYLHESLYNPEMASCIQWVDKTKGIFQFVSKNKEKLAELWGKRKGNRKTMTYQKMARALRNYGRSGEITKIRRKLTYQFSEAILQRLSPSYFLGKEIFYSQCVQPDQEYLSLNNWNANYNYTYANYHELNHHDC
Method in brief: as §1

ELF4 = ELF4 (Homo sapiens, UniProt Q99607 1-663); conditions: protein: recombinant; tags: N-terminal GST; dsDNA, one strand shown
Sequence of ELF4 (Q99607 whole entry): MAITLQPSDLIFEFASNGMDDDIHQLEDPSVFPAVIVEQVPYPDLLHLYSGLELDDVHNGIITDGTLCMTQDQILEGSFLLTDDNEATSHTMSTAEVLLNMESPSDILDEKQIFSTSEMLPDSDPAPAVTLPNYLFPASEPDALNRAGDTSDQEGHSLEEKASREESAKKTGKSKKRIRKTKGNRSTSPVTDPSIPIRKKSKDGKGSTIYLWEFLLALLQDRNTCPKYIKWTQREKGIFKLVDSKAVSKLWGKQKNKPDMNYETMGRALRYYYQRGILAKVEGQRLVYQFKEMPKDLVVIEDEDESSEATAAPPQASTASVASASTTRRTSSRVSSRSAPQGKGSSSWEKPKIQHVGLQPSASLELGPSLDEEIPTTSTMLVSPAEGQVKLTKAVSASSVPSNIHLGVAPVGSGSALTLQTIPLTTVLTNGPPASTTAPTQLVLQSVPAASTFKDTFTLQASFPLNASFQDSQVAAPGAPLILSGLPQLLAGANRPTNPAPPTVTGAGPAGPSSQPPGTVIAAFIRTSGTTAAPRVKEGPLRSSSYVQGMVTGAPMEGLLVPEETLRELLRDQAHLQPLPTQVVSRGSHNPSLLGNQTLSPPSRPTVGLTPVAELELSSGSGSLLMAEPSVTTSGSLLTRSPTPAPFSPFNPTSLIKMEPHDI
Method in brief: as §1

ELK4 = target: T9, ELK4 (Homo sapiens, UniProt P28324-2 1-405); conditions: protein: recombinant; tags: N-terminal GST; dsDNA, one strand shown
T9 sequence: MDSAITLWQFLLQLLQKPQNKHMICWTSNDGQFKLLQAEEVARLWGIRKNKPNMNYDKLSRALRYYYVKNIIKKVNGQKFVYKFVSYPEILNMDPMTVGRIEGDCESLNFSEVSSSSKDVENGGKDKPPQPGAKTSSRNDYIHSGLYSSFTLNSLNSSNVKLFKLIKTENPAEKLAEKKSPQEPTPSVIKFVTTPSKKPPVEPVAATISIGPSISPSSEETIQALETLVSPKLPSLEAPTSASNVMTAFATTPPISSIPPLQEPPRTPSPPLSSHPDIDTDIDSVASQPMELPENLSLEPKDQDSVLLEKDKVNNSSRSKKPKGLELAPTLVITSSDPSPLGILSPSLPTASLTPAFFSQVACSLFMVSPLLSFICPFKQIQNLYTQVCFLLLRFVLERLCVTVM
Method in brief: as §1

ETV2 = target: T10, ETV2 (Homo sapiens, UniProt O00321 1-342); conditions: protein: recombinant; tags: N-terminal GST; dsDNA, one strand shown
T10 sequence: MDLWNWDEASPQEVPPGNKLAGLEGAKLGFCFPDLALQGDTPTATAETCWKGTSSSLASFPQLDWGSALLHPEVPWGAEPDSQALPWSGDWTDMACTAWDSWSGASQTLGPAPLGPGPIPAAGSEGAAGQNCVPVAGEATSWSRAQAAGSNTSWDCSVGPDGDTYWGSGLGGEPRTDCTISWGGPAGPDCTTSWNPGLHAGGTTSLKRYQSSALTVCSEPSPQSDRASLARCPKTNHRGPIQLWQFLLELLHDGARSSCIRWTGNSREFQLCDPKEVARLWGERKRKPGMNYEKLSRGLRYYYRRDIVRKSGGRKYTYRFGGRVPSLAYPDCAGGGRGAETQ
Method in brief: as §1

ELF3 = target: T11, ELF3 (Homo sapiens, UniProt P78545 1-371); conditions: protein: recombinant; tags: N-terminal GST; dsDNA, one strand shown
T11 sequence: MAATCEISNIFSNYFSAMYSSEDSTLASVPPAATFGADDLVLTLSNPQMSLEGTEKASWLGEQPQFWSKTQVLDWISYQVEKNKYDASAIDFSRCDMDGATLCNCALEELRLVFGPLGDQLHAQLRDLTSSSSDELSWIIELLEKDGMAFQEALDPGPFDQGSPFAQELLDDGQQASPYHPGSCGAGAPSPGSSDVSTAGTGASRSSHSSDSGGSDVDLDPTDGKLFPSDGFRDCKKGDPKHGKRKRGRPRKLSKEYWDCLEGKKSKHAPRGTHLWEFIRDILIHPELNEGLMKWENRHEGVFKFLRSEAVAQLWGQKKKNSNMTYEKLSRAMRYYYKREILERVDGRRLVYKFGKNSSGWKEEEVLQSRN
Method in brief: as §1

CRX = CRX (Homo sapiens, UniProt O43186 1-299); conditions: protein: recombinant; tags: N-terminal GST; dsDNA, one strand shown
Sequence of CRX (O43186 whole entry): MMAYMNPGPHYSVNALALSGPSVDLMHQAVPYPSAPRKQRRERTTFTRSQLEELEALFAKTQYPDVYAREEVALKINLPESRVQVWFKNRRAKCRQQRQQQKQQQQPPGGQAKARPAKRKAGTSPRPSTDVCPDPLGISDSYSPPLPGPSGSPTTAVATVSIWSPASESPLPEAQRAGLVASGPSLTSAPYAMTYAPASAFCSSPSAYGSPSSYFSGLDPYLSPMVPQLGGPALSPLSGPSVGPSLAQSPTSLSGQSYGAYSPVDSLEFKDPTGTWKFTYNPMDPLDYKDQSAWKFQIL
Method in brief: as §1

ETV1 = ETV1 (Homo sapiens, UniProt P50549 1-477); conditions: protein: recombinant; tags: N-terminal GST; dsDNA, one strand shown
Sequence of ETV1 (P50549 whole entry): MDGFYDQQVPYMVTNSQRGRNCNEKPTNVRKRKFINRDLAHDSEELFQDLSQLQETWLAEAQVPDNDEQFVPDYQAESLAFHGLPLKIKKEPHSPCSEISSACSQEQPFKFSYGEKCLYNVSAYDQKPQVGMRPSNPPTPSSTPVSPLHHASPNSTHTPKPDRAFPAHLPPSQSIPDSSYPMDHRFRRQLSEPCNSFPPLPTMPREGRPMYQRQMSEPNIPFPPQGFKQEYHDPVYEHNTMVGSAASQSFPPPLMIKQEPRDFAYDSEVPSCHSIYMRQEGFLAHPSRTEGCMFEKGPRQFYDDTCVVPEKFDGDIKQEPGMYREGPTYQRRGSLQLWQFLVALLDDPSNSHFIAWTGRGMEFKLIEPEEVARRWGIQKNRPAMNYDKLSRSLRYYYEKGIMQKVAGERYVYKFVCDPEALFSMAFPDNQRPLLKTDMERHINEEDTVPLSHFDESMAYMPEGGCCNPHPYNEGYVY
Method in brief: as §1

Which results are given for TGGACT?
binding signal (FLI1): 1.19 fold enrichment (6-mer frequency, TF over GST control); binding signal (ELK1): 1.27 fold enrichment (6-mer frequency, TF over GST control); binding signal (GABPA): 1.25 fold enrichment (6-mer frequency, TF over GST control); binding signal (ERG): 1.18 fold enrichment (6-mer frequency, TF over GST control); binding signal (ELF1): 1.26 fold enrichment (6-mer frequency, TF over GST control); binding signal (EHF): 1.3 fold enrichment (6-mer frequency, TF over GST control); binding signal (SPI1): 1.18 fold enrichment (6-mer frequency, TF over GST control); binding signal (SPIB): 1.41 fold enrichment (6-mer frequency, TF over GST control); binding signal (ELK3): 1.2 fold enrichment (6-mer frequency, TF over GST control); binding signal (FEV): 1.32 fold enrichment (6-mer frequency, TF over GST control); binding signal (ETV5): 1.33 fold enrichment (6-mer frequency, TF over GST control); binding signal (HSF1): 1.18 fold enrichment (6-mer frequency, TF over GST control); binding signal (SPIC): 1.31 fold enrichment (6-mer frequency, TF over GST control); binding signal (ELF4): 1.34 fold enrichment (6-mer frequency, TF over GST control); binding signal (ELK4): 1.25 fold enrichment (6-mer frequency, TF over GST control); binding signal (ETV2): 1.27 fold enrichment (6-mer frequency, TF over GST control); binding signal (ELF3): 1.19 fold enrichment (6-mer frequency, TF over GST control); binding signal (CRX): 1.06 fold enrichment (6-mer frequency, TF over GST control); binding signal (ETV1): 1.33 fold enrichment (6-mer frequency, TF over GST control)
